# High-throughput results deposited in PubChem by National Center for Advancing Translational Sciences (NCATS).
# SW480 rereplic = A quantitative high throughput screen for small molecules that induce DNA re-replication in SW480 colon adenocarcinoma cells; SW480 DNA re-replication, Hoechst DNA content imaging, 48 h; Potency, µM (doses to about 46.1 µM), hits mostly activators; actives 1.8% (n = 340,000); AID 624297, 2012; also: nearly all actives have a fitted effect of over 55% in size
#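 Quantitative HTS format with DMSO vehicle controls; 48 hr drug incubation at 37 C, then 40 min Hoechst staining and scanning imager measurement at 405 nm excitation.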
# MCF10A rerep = A quantitative high throughput screen for small molecules that induce DNA re-replication in MCF 10a normal breast cells. MCF 10A DNA re-replication, Hoechst nuclear intensity, 48 h. Potency, µM (series often up to 46.1 µM), usual class: activators. actives 2.9% (n = 350,000). AID 624296, 2012; also: nearly all actives have a fitted effect of over 50% in size
# KB-3-1 tox = qHTS assay for MDR1-selective chemotherapeutics: Primary screen using the parental adenocarcinoma cell KB-3-1; KB-3-1 viability, CellTiter-Glo ATP luminescence, 72 h; Potency, µM (titrated, usually from 46.1 µM), usual class: cytotoxic; actives 1.4% (n = 400,000); AID 1347075, 2019; also: nearly all actives have a fitted effect of over 60% in size
#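 Using CellTiter-Glo luminescence, growth of non-resistant KB-3-1 adenocarcinoma cells is assessed 72 h after pin-tool compound addition at 37 °C. Normalized responses across the concentration series yield fitted curves.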
# ELG1 DNA repair = qHTS screen for small molecules that inhibit ELG1-dependent DNA repair in human embryonic kidney (HEK293T) cells expressing luciferase-tagged ELG1; HEK293T ELG1-luciferase reporter, luminescence, 16 h; DNA damage induced by 5-fluorouridine; Potency, µM (highest dose often 46.1 µM), hits mostly inhibitors; actives 2.3% (n = 330,000); also: nearly all actives have a fitted effect of over 55% in size
#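 Overnight (16 hr) co-exposure of 2,000 cells/well to 5-fluorouridine and compound at 37 °C preceded detection. Luciferase was quantified via ONE-Glo luminescence; loss of signal denotes inhibition.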
# KB-V1 MDR tox = qHTS assay for MDR1-selective chemotherapeutics: Primary screen using the drug-selected MDR subline cells KB-V1; KB-V1 MDR cells viability, CellTiter-Glo, 72 h; Potency, µM (titrated, usually from 46.1 µM), actives largely listed as cytotoxic; actives 3.4% (n = 400,000); also: nearly all actives have a fitted effect of over 60% in size
#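 Compound-treated KB-V1 multidrug-resistant cells, 72 h, 37 degrees C; viability by CellTiter-Glo. Fitted qHTS curves give the values.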
# A number is an active result; i = inactive; ? = inconclusive; nt = no result shown; [ ] = another dose, or the depositor's remark. In the library only some 8.1% were active in any assay of this set; here they are far more common. Calls follow the shape of the dose curve; as a rule, active = well fitted curve in the direction sought with a large enough effect; inconclusive = small, poorly fitted or top-dose-only effect, or another doubt; inactive = no such curve, though single readings can be large; an effect the other way counts as inactive or inconclusive.
SMILES,SW480 rereplic,MCF10A rerep,KB-3-1 tox,ELG1 DNA repair,KB-V1 MDR tox
O=C(Nc1nnc(-c2ccccc2F)s1)Nc1ccccc1F,i,i,i,?,i
COc1ccc(CN2CCN(C(=O)CCC(=O)Nc3nnc(C(F)(F)F)s3)CC2)cc1F,i,i,i,i,i
Nc1nc(N)c2c(ccc3c2ccn3Cc2cccc([N+](=O)[O-])c2)n1,nt,nt,0.58µM,nt,1.8µM
CC1CCC(NC(=O)c2ccc(CSc3nc4ccncc4n3Cc3ccc(F)cc3)cc2)CC1 (stereo not given),nt,nt,i,nt,?
O=C(Nc1ccc(Br)cn1)c1ccc(Cl)s1,?,?,?,?,i
O=C(C1CCN(S(=O)(=O)c2cccc3cccnc23)CC1)N1CCN(c2ccc(Cl)cc2)CC1,i,i,i,18µM,i
COc1ccc2c(c1)CCCN2S(=O)(=O)c1ccc(Cl)cc1,?,?,?,?,i
CCN(CC)S(=O)(=O)c1ccc(NC(=O)COC(=O)c2ccc(Br)o2)cc1,i,i,i,i,i
CC(=O)n1cc([C@@H]2C=C(C(=O)N3CCN(Cc4ccccc4)CC3)O[C@H](OCc3ccc(CO)cc3)C2)c2ccccc21,i,?,?,9.2µM,?
O=C(c1ccc(Br)s1)N1CCN(C/C=C/c2ccccc2)CC1,i,i,i,?,15µM
COc1ccc(Nc2cc(C)c3cc(NC(=O)c4cc(OC)cc(OC)c4)ccc3n2)cc1,nt,nt,8.2µM,nt,?
O=[N+]([O-])c1ccc(NNC(=S)Nc2ccc(F)cc2)cc1,i,i,?,?,21µM
Cc1cc(=O)[nH]c(Nc2cccc(Cl)c2C)n1,i,i,i,i,i
COc1ccc(C(=O)OCc2c(-c3ccccc3)ncc3ccccc23)cc1,14.6µM,16.4µM,i,?,i
Cc1cccc(NC(=O)c2ccc(C(=O)Nc3cccc(C)c3)nc2)c1,?,7.31µM,i,i,?
CN(C(=O)COC(=O)c1ccc(F)c(S(=O)(=O)N2CCOCC2)c1)C1CCS(=O)(=O)C1 (stereo not given),i,i,i,i,i
COC(=O)c1cc(C)ccc1/C=C1/Cc2c(C)cc(C)cc2C1=O,i,i,i,nt,16µM
CCOc1ccc2[nH]c(=O)c(CN(CC3COCCO3)C(=O)c3ccco3)cc2c1 (stereo not given),i,i,i,i,i
Cc1c(C(=O)OC/C(O)=C(\C#N)c2nc3ccccc3[nH]2)oc2ccccc12,?,14.6µM,i,i,i
Cc1cc(C)c2c(n1)nn1c(NCCOCCO)cc(C)nc21,i,i,i,i,i
O=C(Nc1nnc(-c2ccccc2SCc2ccccc2)s1)Nc1ccccc1F,3.66µM,i,i,i,i
CN1CCN(c2ncc3c(n2)CCN(Cc2cc(Br)cs2)C3)CC1,nt,nt,i,nt,i
COc1cccc(NC(=O)CN(C)C(=O)Cc2cccc3ccccc23)c1,i,i,i,i,i
CCOC(=O)C(C)NC(=O)CCc1nnc2ccc(N3CCC(C)CC3)nn12 (stereo not given),i,25.9µM,i,i,i
Cc1c(C(=O)Nc2ccncc2)sc2nc(-c3ccc(F)cc3)cn12,i,?,i,i,i
SMILES,SW480 rereplic,MCF10A rerep,KB-3-1 tox,ELG1 DNA repair,KB-V1 MDR tox
CC(C)Cn1c(N)c(C(=O)COC(=O)c2cc(C(F)(F)F)nc3c(C(F)(F)F)cccc23)c(=O)n(C)c1=O,i,i,nt,i,nt
CCCCn1c(-c2csc3c2CCC(C)C3)n[nH]c1=S (stereo not given),i,i,21µM,i,15µM
O=C1c2ccc3c4c(ccc(c24)C(=O)N1Cc1cccnc1)C(=O)N(Cc1cccnc1)C3=O,nt,nt,nt,i,nt
COc1cccc2sc(Nc3nnc(-c4ccccc4Cl)o3)nc12,2.59µM,?,?,?,i
COc1cc(CNCc2ccccn2)ccc1OCc1cccc(Cl)c1,?,13µM,i,i,i
Cc1cccc(NC(=O)C2CCN(S(=O)(=O)c3cccs3)CC2)n1,i,i,i,?,23.1µM
COCCOC(=O)c1c(C)nc(SCC(=O)Nc2ccc(C)cc2)c(C#N)c1-c1ccco1,i[9.22 µM],i,i,?,?
CCS(=O)(=O)N1CCC(C(=O)Oc2ccc(Br)cc2)CC1,i,i,i,i,i
S=c1[nH]nc(-c2cccc(Cl)c2)n1/N=C/c1ccc(-c2ccccc2Br)o1,i,i,?,?,i
CCNC(=O)C(=O)NCCC1CCCCN1S(=O)(=O)c1cccs1 (stereo not given),i,i,i,i,i
O=C(NCCSCc1c(F)cccc1Cl)c1ccc(CN2CCOCC2)cc1,i,?,?,?,16µM
O=C(CCCCCNC(=O)N1CCn2c1nc1ccccc12)NCc1ccc(Cl)cc1,i,i,i,i,i
Cc1cc(Br)ccc1NC(=O)CNC(=O)Cn1ncc(Cl)c(Cl)c1=O,?,1.16µM,5.17µM,i,?
Cc1ccc2nc(-c3ccccc3)c(CN3CCOCC3)n2c1,i,0.651µM,i,i,i
COc1cccc(NC(=O)C2(C)CCN2Cc2cccc(OC)c2F)c1 (stereo not given),nt,nt,i,nt,i
COc1ccc(NC(=O)c2ccccc2)cc1NS(=O)(=O)c1ccc(F)cc1,i,i,i,i,i
CCOc1ccccc1OCCCCCc1c(C)n[nH]c1C,?,i,21µM,i,2.9µM
N=C1C(c2nc3ccccc3[nH]2)=C(O)CN1c1ccc(CC(=O)O)cc1,i,i,i,i,i
COc1ccc(CNC(=O)COc2ccc(F)cc2)cc1,i,i,i,i,?
NS(=O)(=O)c1ccc(N2N=C(c3ccccc3)CC2c2ccccc2)cc1 (stereo not given),13µM,8.2µM,?,?,?
COc1cc(/C=C/C(=O)OCC(=O)Nc2ccc(NC(C)=O)cc2)cc(S(=O)(=O)N2CCc3ccccc32)c1OC,i[1.84 µM],i,i,20.6µM,i
CCCOc1cccn2c(N(C=O)Cc3ccc(OC)cc3)c(CC)nc12,nt,nt,i,nt,?
CCCCn1c(-c2csc(CC)c2)n[nH]c1=S,i,i,i,i,i
O=c1cc(C(Cl)(Cl)Cl)oc2c1ccc1ccccc12,13µM,8.2µM,?,i,i
CC[n+]1c(/C=C(\C)Nc2ccccc2)sc2ccccc21,i,i,?,i,21µM
COc1ccc(NC(=O)c2ccccc2N(Cc2ccccc2)S(C)(=O)=O)cc1OC,i,i,i,i,i
O=c1c(/C=C(\O)c2ccccc2)nc2ccccc2n1-c1ccccc1,?,?,i,i,i
COc1ccc(OC)c(NC(=O)c2ccc3c(c2)C(=O)N(CC2CCCO2)C3=O)c1 (stereo not given),i,i,i,i,i
COc1ccccc1-c1nn2c(-c3ccc(C(C)(C)C)cc3)nnc2s1,nt,nt,nt,i,nt
